# Measured values published in PubChem BioAssay.
# Unmarked numbers belong to inactive results. Activity calls are given as the source filed them. Rule as the data show it, unless noted: active = inhibition above about 25%; inactive = the rest.
# Biological target: Nuclear receptor coactivator 1 (Homo sapiens) (UniProt Q15788)
# Assay: NCOA1 GAL4-fusion reporter inhibition – cell-based, luminescence, quadruplicate, confirmation (AID 588820;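 active = mean inhibition above 46.68%, the untreated control wells mean plus 3 SD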;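 also: 0% = DMSO wells and 100% = gossypol 36 µM treated wells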)
# Conditions: HEK293 GAL4-SRC1 luciferase reporter, at 3.6 µM, hits give high values
# Nuclear receptor coactivator 1 (Homo sapiens), sequence (Q15788 whole entry, looked up, the tested form may be a part): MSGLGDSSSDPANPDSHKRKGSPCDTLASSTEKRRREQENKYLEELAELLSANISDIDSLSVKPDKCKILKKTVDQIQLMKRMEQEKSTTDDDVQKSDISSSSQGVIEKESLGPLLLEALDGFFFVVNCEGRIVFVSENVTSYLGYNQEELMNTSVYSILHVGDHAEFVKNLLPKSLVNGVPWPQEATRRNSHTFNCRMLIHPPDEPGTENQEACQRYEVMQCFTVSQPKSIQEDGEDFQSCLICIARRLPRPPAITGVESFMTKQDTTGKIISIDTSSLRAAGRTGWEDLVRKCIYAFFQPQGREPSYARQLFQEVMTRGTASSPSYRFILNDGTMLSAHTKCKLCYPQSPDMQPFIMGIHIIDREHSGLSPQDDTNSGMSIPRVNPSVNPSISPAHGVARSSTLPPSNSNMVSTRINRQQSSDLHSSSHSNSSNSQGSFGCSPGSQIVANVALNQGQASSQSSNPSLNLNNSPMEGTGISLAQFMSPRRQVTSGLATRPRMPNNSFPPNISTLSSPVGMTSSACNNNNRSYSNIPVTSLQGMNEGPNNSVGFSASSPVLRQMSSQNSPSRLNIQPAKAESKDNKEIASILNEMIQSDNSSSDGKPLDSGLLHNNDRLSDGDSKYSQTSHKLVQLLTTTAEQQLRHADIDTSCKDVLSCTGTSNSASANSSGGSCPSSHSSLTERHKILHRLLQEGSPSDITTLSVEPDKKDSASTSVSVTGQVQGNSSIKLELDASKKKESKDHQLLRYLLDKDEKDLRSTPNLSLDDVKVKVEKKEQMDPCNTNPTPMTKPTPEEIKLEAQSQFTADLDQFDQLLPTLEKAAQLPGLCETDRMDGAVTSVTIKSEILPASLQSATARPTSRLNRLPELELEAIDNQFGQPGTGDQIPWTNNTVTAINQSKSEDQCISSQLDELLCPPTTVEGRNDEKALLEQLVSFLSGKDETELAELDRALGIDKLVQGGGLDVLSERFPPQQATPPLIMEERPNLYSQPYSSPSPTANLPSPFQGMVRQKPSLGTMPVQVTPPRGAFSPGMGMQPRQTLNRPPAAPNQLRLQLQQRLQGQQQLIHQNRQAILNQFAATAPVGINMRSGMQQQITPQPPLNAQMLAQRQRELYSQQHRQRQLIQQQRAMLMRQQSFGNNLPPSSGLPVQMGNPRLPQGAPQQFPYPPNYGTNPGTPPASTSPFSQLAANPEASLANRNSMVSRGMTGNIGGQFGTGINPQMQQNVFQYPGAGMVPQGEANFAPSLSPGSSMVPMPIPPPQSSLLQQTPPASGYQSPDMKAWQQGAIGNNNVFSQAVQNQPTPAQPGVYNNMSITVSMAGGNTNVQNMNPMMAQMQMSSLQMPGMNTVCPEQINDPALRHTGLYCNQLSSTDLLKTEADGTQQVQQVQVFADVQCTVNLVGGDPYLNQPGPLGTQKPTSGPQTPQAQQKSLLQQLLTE
row,SMILES,inhibition [%]
1,CCOC(=O)c1cc(C#N)c(SCC(=O)OC)[nH]c1=O,1.73
2,CCOC(=O)C1=C[C@@H](CC)N(S(=O)(=O)c2ccc([N+](=O)[O-])cc2)[C@H]1c1ccccc1,-2.32
3,CCSc1nnc(NC(=O)C(C)(C(F)(F)F)C(F)(F)F)s1,-15.3
4,CC(=O)/C(=C/c1ccccc1)C(=O)Nc1ccccc1C,5.97
5,COc1ccc(S(=O)(=O)N2CCOC23CCN(S(=O)(=O)c2ccc(Cl)cc2)CC3)cc1,-7.54
6,CCc1noc(C)c1C(=O)Nc1ccccc1N1CCOCC1,-11
7,Cc1ccccc1N(C(=O)c1csnn1)C(C(=O)NC1CCCCC1)c1ccncc1 (stereo not given),-16
8,Cc1cc2c(NCc3ccccc3)ncnc2s1,5
9,COc1ccccc1CCC(=O)Nc1cccc(S(=O)(=O)N2CCCCCC2)c1,-1.96
10,O=C(COc1ccccc1-c1ccccc1)N/N=C/c1ccncc1,-7.29
11,C[C@H]1CN([C@@H](C)CO)C(=O)CCCn2nncc2CO[C@H]1CN(C)C(=O)C1CCCCC1,-19.8
12,Cc1cccc(NC(=O)CSCC(=O)N2CCN(Cc3ccc4c(c3)OCO4)CC2)c1,2.48
13,CCOc1ccc(CCN2C(=S)N([C@@H](Cc3ccc(O)cc3)CN3CCC[C@@H]3CN3C(=S)NC[C@@H]3CC(C)C)C[C@@H]2CC(C)C)cc1,-13
14,Cc1nn(Cc2cccc(F)c2)c(C)c1NC(=O)c1ccc(COc2ccccc2Cl)cc1,31.2
15,Cc1ccccc1C(=O)Nc1cc(NC(=O)c2ccccc2C)cc(C(=O)O)c1,-14.1
16,Cc1cccc(C(=O)OCC(=O)NNC(=O)c2cccs2)c1O,-18.5
17,COc1cc(NC(=O)c2cc3cccc(OC)c3o2)cc(C(=O)Nc2cccc(C(F)(F)F)c2)c1,-23.9
18,O=C(Nc1ccncc1)c1ccc(Cl)c(S(=O)(=O)N2CCc3ccccc32)c1,-6.49
19,COc1cccc(N2CC(NS(=O)(=O)c3cccnc3)CC2=O)c1 (stereo not given),-40.7
20,CCN(CC)CCNc1nc2cc(OC)c(OC)cc2c2nc(-c3ccccc3)nn12,9.19

row,SMILES,inhibition [%]
1,C[C@H](N)c1nnc(SCC(N)=O)o1,-1.81
2,Cc1ccccc1NC(=S)NNC(=O)c1csc2c1CCC(C)C2 (stereo not given),-45.9
3,Cc1cc(NC(=O)C(Cl)c2ccccc2)no1 (stereo not given),-11.5
4,Cn1c(=O)c([N+](=O)[O-])c(NCCc2ccccc2)c2ccccc21,4.22
5,CO/N=C/C(c1ccc(Cl)nc1)S(=O)(=O)c1ccccc1 (stereo not given),-12.5
6,c1ccc(-n2cnc3cc(NCc4cccs4)ccc32)cc1,-69.4
7,O=C(CSC1=NS(=O)(=O)c2cc(Cl)ccc2N1)Nc1ccccc1C(F)(F)F,-22.4
8,NC(=O)c1nsc(C(=O)N(c2ccccc2F)C(C(=O)NCc2ccc(F)cc2)c2ccc(O)cc2)c1N (stereo not given),-23.1
9,COc1ccc(CCC(=O)Nc2ccc(Cl)c(S(=O)(=O)N3CCCC3)c2)cc1,12.1
10,COc1ccc([C@H]2CC(=O)C=C(c3ccnc4ccc(Cl)cc34)C2)cc1,2.04
11,CC(=O)c1cccc(NC(=O)c2ccc(CN3CCc4ccccc4C3)cc2)c1,-1.99
12,CCOc1ccc(CSC(=N)N)cc1Cl,-21.1
13,Cc1cc(OCC(O)CN2CCc3ccccc3C2)cc(C(C)C)c1 (stereo not given),-16.6
14,CCOc1ccc(-c2[nH]ncc2-c2ccc(Cl)cc2)c(O)c1,-8.3
15,Fc1cc2[nH]cnc2cc1Cl,-2.02
16,Cc1cc(C)cc(C(=O)Nc2cccc(NC(=O)c3ccco3)c2)c1,-11.1
17,CC(C)C[C@H]1CNC(=S)N1C[C@H]1CCCN1C[C@H](CC(C)C)N1C[C@H](CC(C)C)N(CCc2ccccc2)C1=S,-1.01
18,N#CC1(NC(=O)CSc2nnc(-c3ccccc3F)o2)CCCCC1,-24.1
19,O=c1c2ccccc2cnn1Cc1n[nH]c(=S)n1C1CC2CCC1C2 (stereo not given),8.04
20,CN(C)CCNC(=O)c1cccc2nc3c(ccc4ccccc43)nc12,30.5

# Tested on: not listed separately
# Assay: repression of VP16-driven luciferase reporter – cell-based, luminescence, high throughput, counter-screen for SRC1 inhibitor project (AID 588824)
# Conditions: cell-based VP16 transactivation luciferase luminescence; at 3.6 µM; hits give high values
row,SMILES,inhibition
1,CCOC(=O)c1cc(C#N)c(SCC(=O)OC)[nH]c1=O,-9.78%
2,CCOC(=O)C1=C[C@@H](CC)N(S(=O)(=O)c2ccc([N+](=O)[O-])cc2)[C@H]1c1ccccc1,-3.27%
3,CCSc1nnc(NC(=O)C(C)(C(F)(F)F)C(F)(F)F)s1,4.32%
4,CC(=O)/C(=C/c1ccccc1)C(=O)Nc1ccccc1C,23.8%
5,COc1ccc(S(=O)(=O)N2CCOC23CCN(S(=O)(=O)c2ccc(Cl)cc2)CC3)cc1,-6.07%
6,CCc1noc(C)c1C(=O)Nc1ccccc1N1CCOCC1,1.51%
7,Cc1ccccc1N(C(=O)c1csnn1)C(C(=O)NC1CCCCC1)c1ccncc1 (stereo not given),-5.53%
8,Cc1cc2c(NCc3ccccc3)ncnc2s1,18.8%
9,COc1ccccc1CCC(=O)Nc1cccc(S(=O)(=O)N2CCCCCC2)c1,-7.85%
10,O=C(COc1ccccc1-c1ccccc1)N/N=C/c1ccncc1,13.6%
11,C[C@H]1CN([C@@H](C)CO)C(=O)CCCn2nncc2CO[C@H]1CN(C)C(=O)C1CCCCC1,-11.3%
12,Cc1cccc(NC(=O)CSCC(=O)N2CCN(Cc3ccc4c(c3)OCO4)CC2)c1,1.12%
13,CCOc1ccc(CCN2C(=S)N([C@@H](Cc3ccc(O)cc3)CN3CCC[C@@H]3CN3C(=S)NC[C@@H]3CC(C)C)C[C@@H]2CC(C)C)cc1,-0.17%
14,Cc1nn(Cc2cccc(F)c2)c(C)c1NC(=O)c1ccc(COc2ccccc2Cl)cc1,46.7% (active)
15,Cc1ccccc1C(=O)Nc1cc(NC(=O)c2ccccc2C)cc(C(=O)O)c1,-11.4%
16,Cc1cccc(C(=O)OCC(=O)NNC(=O)c2cccs2)c1O,-2.62%
17,COc1cc(NC(=O)c2cc3cccc(OC)c3o2)cc(C(=O)Nc2cccc(C(F)(F)F)c2)c1,18.4%
18,O=C(Nc1ccncc1)c1ccc(Cl)c(S(=O)(=O)N2CCc3ccccc32)c1,36.8% (active)
19,COc1cccc(N2CC(NS(=O)(=O)c3cccnc3)CC2=O)c1 (stereo not given),-8.11%
20,CCN(CC)CCNc1nc2cc(OC)c(OC)cc2c2nc(-c3ccccc3)nn12,33.3% (active)

row,SMILES,inhibition
1,C[C@H](N)c1nnc(SCC(N)=O)o1,-12.9%
2,Cc1ccccc1NC(=S)NNC(=O)c1csc2c1CCC(C)C2 (stereo not given),-23%
3,Cc1cc(NC(=O)C(Cl)c2ccccc2)no1 (stereo not given),3.89%
4,Cn1c(=O)c([N+](=O)[O-])c(NCCc2ccccc2)c2ccccc21,4.74%
5,CO/N=C/C(c1ccc(Cl)nc1)S(=O)(=O)c1ccccc1 (stereo not given),-1.73%
6,c1ccc(-n2cnc3cc(NCc4cccs4)ccc32)cc1,-44.1%
7,O=C(CSC1=NS(=O)(=O)c2cc(Cl)ccc2N1)Nc1ccccc1C(F)(F)F,-12.3%
8,NC(=O)c1nsc(C(=O)N(c2ccccc2F)C(C(=O)NCc2ccc(F)cc2)c2ccc(O)cc2)c1N (stereo not given),-2.03%
9,COc1ccc(CCC(=O)Nc2ccc(Cl)c(S(=O)(=O)N3CCCC3)c2)cc1,27.8% (active)
10,COc1ccc([C@H]2CC(=O)C=C(c3ccnc4ccc(Cl)cc34)C2)cc1,29.2% (active)
11,CC(=O)c1cccc(NC(=O)c2ccc(CN3CCc4ccccc4C3)cc2)c1,9.39%
12,CCOc1ccc(CSC(=N)N)cc1Cl,9.52%
13,Cc1cc(OCC(O)CN2CCc3ccccc3C2)cc(C(C)C)c1 (stereo not given),-6.97%
14,CCOc1ccc(-c2[nH]ncc2-c2ccc(Cl)cc2)c(O)c1,3.27%
15,Fc1cc2[nH]cnc2cc1Cl,-5.47%
16,Cc1cc(C)cc(C(=O)Nc2cccc(NC(=O)c3ccco3)c2)c1,9.42%
17,CC(C)C[C@H]1CNC(=S)N1C[C@H]1CCCN1C[C@H](CC(C)C)N1C[C@H](CC(C)C)N(CCc2ccccc2)C1=S,1.5%
18,N#CC1(NC(=O)CSc2nnc(-c3ccccc3F)o2)CCCCC1,-10.4%
19,O=c1c2ccccc2cnn1Cc1n[nH]c(=S)n1C1CC2CCC1C2 (stereo not given),-8.54%
20,CN(C)CCNC(=O)c1cccc2nc3c(ccc4ccccc43)nc12,40.4% (active)
